According to PubChem BioAssay (NCATS):
Values joined by “and” are separate entries in the source; they are usually repeats but may differ in a detail not shown here. Equal entries are not always repeated. Records with an inconclusive call do not appear. Active and inactive are the calls of the source. Calls come from the whole dose curve; as a rule, active = well fitted curve in the direction sought with a large enough effect; inconclusive = small, poorly fitted or top-dose-only effect, or another doubt; inactive = no such curve, though single readings can be large; an effect the other way counts as inactive or inconclusive. Bridge positions count the residues as written; N and C are the ends. Square brackets hold non-standard residues; d marks the D form. Peptide text beside a SMILES is read from it. * marks the point of attachment. ξ: configuration not given here. Octanoyl(6-Me) = CCC(C)CCCCC(=O)*; ξThr(3R) = C[C@@H](O)C(N)C(=O)O; dDab = NCC[C@@H](N)C(=O)O; Dab = NCC[C@H](N)C(=O)O

Assays:
[1] = Viability qHTS for spleen associated tyrosine kinase inhibitor (SYKi) naive MV4-11 cells (AID 1963823); note: nearly all actives have a fitted effect of over 40% in size
Procedure, shortened: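 Viability of MV4-11 AML cells lacking prior SYK inhibitor exposure is scored by CellTiter-Glo luminescence following 72 hr compound incubation at 37 C, 5% CO2, seeded at 500 cells per well.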

[2] = Viability qHTS for spleen associated tyrosine kinase inhibitor (SYKi) drug resistant MV4-11 cells (AID 1963824); note: nearly all actives have a fitted effect of over 35% in size
Procedure, shortened: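 SYK-inhibitor-resistant MV4-11 AML cells were seeded at 500 per well onto compound and cultured 72 hours (37 °C, 5% CO2). CellTiter-Glo was then added, and after 10 min at room temperature, luminescence gave viability.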

[3] = Quantitative highthroughput screen to assess conditional lethalithy of NOMO1 cells grown in RPMI1640 with untreated serum (RPMI+s) (AID 1963876); note: nearly all actives have a fitted effect of over 35% in size;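 for Viability: 100% = DMSO wells and 0% = empty wells without cells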
Procedure, shortened: (§1)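 Each medium arm—HPLM with 10% dialyzed FBS, or RPMI1640 with 5 mM glucose and 10% untreated or dialyzed FBS—was screened against an 11-point, 3-fold compound titration for 48 h at 37 °C, with CellTiter-Glo luminescence as endpoint.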

[4] = Quantitative highthroughput screen to assess conditional lethalithy of NOMO1 cells grown in RPMI1640 with dialyzed fetal bovine serum (RPMI+ds) (AID 1963877); note: nearly all actives have a fitted effect of over 30% in size;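 for Viability: series mostly up to about 46 µM; 100% = DMSO control wells and 0% = empty wells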
Procedure, shortened: as §1

[5] = Quantitative highthroughput screen to assess conditional lethalithy of NOMO1 cells grown in Human Plasma-Like Medium with dialyzed fetal bovine serum (HPLM+ds) (AID 1963878); note: nearly all actives have a fitted effect of over 35% in size;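 for Viability: 100% = DMSO wells and 0% = empty wells on each plate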
Procedure, shortened: as §1

[6] = Quantitative highthroughput screen to assess conditional lethalithy of P12 Ichikawa cells grown in Human Plasma-Like Medium with dialyzed fetal bovine serum (HPLM+ds) (AID 1963879); details: Potency: viability; note: nearly all actives have a fitted effect of over 35% in size; for Viability: series mostly up to about 46 µM
Procedure, shortened: as §1

[7] = Quantitative highthroughput screen to assess conditional lethalithy of P12 Ichikawa cells grown in RPMI1640 with dialyzed fetal bovine serum (RPMI+ds) (AID 1963880); details: Potency: P12-Ichikawa viability; note: nearly all actives have a fitted effect of over 35% in size;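 for Viability: 100% = DMSO wells and 0% = empty wells on each plate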
Procedure, shortened: as §1

[8] = Quantitative highthroughput screen to assess conditional lethalithy of P12 Ichikawa cells grown in RPMI1640 with untreated serum (RPMI+s) (AID 1963881); details: Potency: viability; note: nearly all actives have a fitted effect of over 35% in size;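 for Viability: series mostly up to about 46 µM; 100% = DMSO wells and 0% = empty wells without cells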
Procedure, shortened: as §1

[9] = Quantitative highthroughput screen to assess conditional lethalithy of SEM cells grown in RPMI1640 with unreated serum (RPMI+s) (AID 1963883); note: nearly all actives have a fitted effect of over 35% in size;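 for Viability: 100% = DMSO wells and 0% = empty wells without cells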
Procedure, shortened: as §1

[10] = Quantitative highthroughput screen to assess conditional lethalithy of SEM cells grown in Human Plasma-Like Medium with dialyzed fetal bovine serum (HPLM+ds) (AID 1963882); note: nearly all actives have a fitted effect of over 35% in size; for Viability: series mostly up to about 46 µM
Procedure, shortened: as §1

[11] = Cellular viability qHTS for adrenocortical cancer (ACC) cell line NCI-H295R (AID 1963990); note: nearly all actives have a fitted effect of over 60% in size
Procedure, shortened: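 IC50 and maximal efficacy derive from four-parameter logistic modelling of titration curves, with reads scaled between DMSO-only wells (0%) and doxorubicin hydrochloride (100% inhibition). Compounds spanned up to 46 uM over 48 h.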

[12] = Quantitative highthroughput screen to assess conditional lethalithy of SEM cells grown in RPMI1640 with dialyzed fetal bovine serum (RPMI+ds) (AID 1963884); note: nearly all actives have a fitted effect of over 35% in size;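 for Viability: series mostly up to about 46 µM; 100% = DMSO control wells and 0% = empty wells without cells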
Procedure, shortened: as §1

[13] = Cellular viability qHTS for adrenocortical cancer (ACC) cell line SW-13 (AID 1963989); details: SW-13 ACC cells viability, CellTiter-Glo, 48 h; activity (max response): active compounds read low; note: nearly all actives have a fitted effect of over 65% in size;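 for activity (max response): cells grown in serum-free medium with ITS supplement; % is set by controls: 0 for no effect and ±100 for the full control effect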
Procedure, shortened: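 Luminescent ATP read-out (CellTiter-Glo, 20 min at room temperature) measured metabolically competent SW-13 cells after 48 h compound treatment. Final concentrations spanned up to 46 uM; bortezomib served as positive control.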
Potency is the fitted concentration of half-maximal effect.

COc1ccc2c(Oc3ccc(NC(=O)c4c(C)n(CC(C)(C)O)n(-c5ccccc5)c4=O)cc3F)ccnc2c1
inactive: Potency [3] | Potency [5] | Potency [6] | Potency [7] | Potency [8]
active: Potency [1] 0.0934 µM | Potency [2] 0.148 µM | Potency [4] 18.7 µM | Potency [9] 3.32 µM

COc1cc2nc(N3CCN(C(=O)C4CCCO4)CC3)nc(N)c2cc1OC (stereo not given)
inactive: Potency [1] | Potency [2] | Potency [3] | Potency [4] | Potency [5] | Potency [6] | Potency [7] | Potency [8] | Potency [9]

Cc1cccc(-c2[nH]c(C(C)(C)C)nc2-c2ccc3c(c2)OCO3)n1
active: Potency [1] 2.35 µM | Potency [2] 1.46 µM and 2.09 µM | Potency [3] 8.33 µM | Potency [4] 9.35 µM | Potency [5] 10.5 µM | Potency [6] 9.35 µM | Potency [7] 11.8 µM | Potency [8] 10.5 µM | Potency [10] 8.33 µM | Potency [9] 9.35 µM | Potency [11] 4.47 µM

Cc1n[nH]c(C)c1Cc1sc2c(c1C(=O)N1C[C@H](O)CO1)c(=O)n(C)c(=O)n2CC(C)C
inactive: Potency [1] | Potency [2] | Potency [3] | Potency [4] | Potency [5] | Potency [6] | Potency [7] | Potency [8] | Potency [12] | activity (max response) [13] 15%

NC[C@H]1O[C@H](O[C@@H]2[C@@H](O)[C@@H](O[C@H]3O[C@H](CO)[C@@H](O)[C@H](N)[C@@H]3O)[C@H](N)C[C@@H]2N)[C@H](O)[C@@H](O)[C@H]1O
active: Potency [1] 1.05 µM
inactive: Potency [2] | Potency [3] | Potency [4] | Potency [5] | Potency [6] | Potency [7] | Potency [10] | Potency [9] | Potency [12] | activity (max response) [13] 12.9% | Potency [11]

CCn1c(-c2nonc2N)nc2cncc(CNC3CCNCC3)c21
inactive: activity (max response) [13] -7.16%
active: Potency [1] 2.91 µM and 2.95 µM | Potency [2] 7.31 µM and 5.25 µM | Potency [3] 9.35 µM | Potency [4] 18.7 µM | Potency [5] 3.72 µM | Potency [6] 6.62 µM | Potency [7] 18.7 µM | Potency [9] 2.35 µM | Potency [12] 10.5 µM

CCC(C)CCCCC(=O)N[C@@H](CCN)C(=O)NC(C(=O)N[C@H](CCN)C(=O)N[C@@H]1CCNC(=O)C([C@@H](C)O)NC(=O)[C@@H](CCN)NC(=O)[C@@H](CCN)NC(=O)[C@@H](CC(C)C)NC(=O)[C@H](Cc2ccccc2)NC(=O)[C@H](CCN)NC1=O)[C@@H](C)O (stereo partly drawn) ({Octanoyl(6-Me)}-[Dab][ξThr(3R)][dDab][dDab][Dab]F[dL][dDab][dDab][ξThr(3R)]; lactam 4-C)
inactive: Potency [1] | Potency [2] | Potency [3] | Potency [4] | Potency [5] | Potency [6] | Potency [8] | Potency [10] | Potency [9] | Potency [12] | activity (max response) [13] 3.16% | Potency [11]

O=C(CCCCCCNC(=O)c1cnc(N(c2ccccc2)c2ccccc2)nc1)NO
active: Potency [1] 2.95 µM | Potency [2] 2.35 µM | Potency [3] 18.7 µM | Potency [4] 16.6 µM | Potency [5] 14.8 µM | Potency [6] 6.62 µM | Potency [8] 7.43 µM | Potency [10] 7.43 µM | Potency [9] 5.9 µM | Potency [13] 15.8 µM | Potency [11] 14.1 µM

COc1cc2nccc(Oc3ccc(NC(=O)NC4CC4)c(Cl)c3)c2cc1C(N)=O
inactive: activity (max response) [13] 3.51% | Potency [11]
active: Potency [1] 0.461 µM | Potency [2] 1.03 µM | Potency [3] 26.4 µM | Potency [4] 23.5 µM | Potency [5] 18.7 µM | Potency [6] 18.7 µM | Potency [7] 20.9 µM | Potency [8] 20.9 µM

CCOc1cc2c(c(F)c1OCC)C(=N)N(CC(=O)c1cc(N3CCOCC3)c(OC)c(C(C)(C)C)c1)C2
inactive: Potency [3] | Potency [4] | Potency [5] | Potency [6] | Potency [8]
active: Potency [1] 9.2 µM | Potency [2] 18.4 µM and 4.68 µM

O=c1[nH]nc(Sc2ncc([N+](=O)[O-])s2)n1-c1ccc2c(c1)OCCO2
active: Potency [1] 2.35 µM | Potency [2] 2.35 µM | Potency [3] 9.35 µM | Potency [4] 8.33 µM | Potency [5] 9.35 µM | Potency [6] 14.8 µM | Potency [7] 9.35 µM | Potency [10] 8.33 µM | Potency [9] 7.43 µM | Potency [12] 8.33 µM | Potency [13] 17.8 µM

C#Cc1cccc(Nc2ncnc3cc(OC)c(OCCCCCCC(=O)NO)cc23)c1
active: Potency [1] 291 nM and 372 nM | Potency [2] 231 nM and 296 nM | Potency [3] 1.05 µM | Potency [4] 0.662 µM | Potency [5] 0.372 µM | Potency [6] 0.235 µM | Potency [7] 0.166 µM | Potency [10] 0.296 µM | Potency [9] 0.209 µM | Potency [12] 0.209 µM | Potency [13] 1.78 µM | Potency [11] 2 µM

O=C(CCCCCCC(=O)Nc1cccnc1)NO
active: Potency [1] 3.32 µM | Potency [2] 3.72 µM | Potency [3] 20.9 µM | Potency [4] 20.9 µM | Potency [5] 18.7 µM | Potency [6] 7.43 µM | Potency [8] 8.33 µM | Potency [10] 8.33 µM | Potency [9] 8.33 µM | Potency [12] 6.62 µM | Potency [13] 12.6 µM | Potency [11] 4.47 µM

Cn1cc(-c2ccncc2)c(-c2ccc(OCc3ccc4ccccc4n3)cc2)n1
inactive: Potency [3] | Potency [4] | Potency [5] | Potency [10] | Potency [9]
active: Potency [1] 4.11 µM | Potency [2] 7.42 µM | Potency [6] 14.8 µM | Potency [7] 8.33 µM
